Bioassay records: PubChem, National Center for Advancing Translational Sciences (NCATS)
An excerpt weighted towards active compounds, which were near 19% of everything screened.
VP16 counter: inhibits Gal4-VP16 luciferase reporter, ROR gamma counter-screen. Drosophila S2 Gal4-VP16 UAS-luciferase, luminescence, 20 h. hit rate 3.5% among 310,000. Potency, µM (highest dose often 53.6 µM), for inactives: at the highest dose activity, negative = inhibition, usual class: inhibitors;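 also: Gal4-VP16 expression switched on by copper sulfate through the metallothionein promoter; nearly all actives have a fitted effect of over 50% in size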
TDP1 cell CPT: DT40-hTDP1 cell growth loss with CPT; chicken DT40 Tdp1-/-;hTDP1 cells + 20 nM CPT, ATP luminescence, 48 h; Potency, µM (series often up to 46.2 µM), without a hit: top-dose activity change, negative = growth inhibition, hits mostly inhibitors; hit rate 12% among 420,000; AID 686979; also: nearly all actives have a fitted effect of over 55% in size
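Chicken DT40 Tdp1-/- cells stably complemented with human TDP1 were seeded at 400 cells/well in medium containing 20 nM camptothecin, exposed to pin-transferred compounds, and grown at 37 °C for at least 48 hr. Viability was read as ATP luminescence.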
DT40 TDP1 no CPT: qHTS for Inhibitors of human tyrosyl-DNA phosphodiesterase 1 (TDP1): qHTS in cells in absence of CPT; DT40 Tdp1-/- hTDP1 cells, no CPT, ATP luminescence, 48 h; Potency, µM (doses to about 46.2 µM), without a hit: top-dose activity change, negative = growth inhibition, actives largely listed as inhibitors; hit rate 15% among 420,000; AID 686978, 2013; also: nearly all actives have a fitted effect of over 55% in size
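Seeded 400 DT40-hTDP1 cells/well (vehicle DMSO, no 20 nM CPT); pinned compounds; ≥48 hr at 37 °C; CellTiter-Glo luminescence as viability measure.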
TDP1 block: blocks human tyrosyl-DNA phosphodiesterase 1; recombinant TDP1, AlphaScreen DNA substrate cleavage; Q9NUW8; Potency, µM (series often up to 130 µM), for the others: top-dose activity change, negative = inhibition, actives largely listed as inhibitors; hit rate 0.28% among 350,000; AID 485290; also: nearly all actives have a fitted effect of over 40% in size
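Enzyme-compound mixtures sat 15 min at room temperature, followed by a 5 min reaction with 15 nM final substrate and 10 min with AlphaScreen beads. Recombinant human Tdp1 was used at 1 nM final.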
RORg inh: inhibitors of mouse ROR gamma transcriptional activity; P51450; Drosophila S2 Gal4-RORgamma UAS-luciferase reporter, 20 h; Potency, µM (top dose mostly 53.6 µM), without a hit: at the highest dose activity change, negative = inhibition, usual class: inhibitors; hit rate 5.4% among 310,000; also: nearly all actives have a fitted effect of over 60% in size
Target sequence (P51450 whole entry, looked up, the tested form may be a part): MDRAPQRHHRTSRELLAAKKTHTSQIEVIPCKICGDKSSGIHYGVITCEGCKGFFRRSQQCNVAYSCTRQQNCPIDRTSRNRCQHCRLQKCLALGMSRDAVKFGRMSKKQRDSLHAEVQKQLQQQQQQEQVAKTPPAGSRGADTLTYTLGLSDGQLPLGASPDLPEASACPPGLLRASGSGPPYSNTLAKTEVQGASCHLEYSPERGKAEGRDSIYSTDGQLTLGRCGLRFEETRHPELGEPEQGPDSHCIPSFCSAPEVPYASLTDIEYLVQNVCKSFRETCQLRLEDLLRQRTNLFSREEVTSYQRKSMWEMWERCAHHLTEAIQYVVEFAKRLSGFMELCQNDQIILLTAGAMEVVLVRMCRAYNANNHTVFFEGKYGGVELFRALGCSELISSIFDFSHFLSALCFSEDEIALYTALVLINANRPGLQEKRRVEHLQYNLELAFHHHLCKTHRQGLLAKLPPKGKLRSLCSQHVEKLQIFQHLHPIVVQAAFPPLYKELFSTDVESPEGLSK
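A Gal4/UAS one-hybrid system in insect cells: metallothionein-promoter Gal4–ROR gamma fusion plus Photinus luciferase reporter. Copper sulfate 700 uM final, 20 hr ambient incubation, luminescent detection after 10 min with reagent.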
Active calls of the source: *; u = inconclusive; x = not tested or not shown; [ ] = another dose, or the depositor's remark. Calls follow the shape of the dose curve; as a rule, active = well fitted curve in the direction sought with a large enough effect; inconclusive = small, poorly fitted or top-dose-only effect, or another doubt; inactive = no such curve, though single readings can be large; an effect the other way counts as inactive or inconclusive. % is scaled to controls: 0 for no effect and ±100 for the full control effect; potency is read from the fitted curve at half-maximal effect.

SMILES | VP16 counter | TDP1 cell CPT | DT40 TDP1 no CPT | TDP1 block | RORg inh
O=C(COc1ccc(Cl)c(Cl)c1)NC1CCS(=O)(=O)C1 (centres undefined) | x | -9% | 11% | 1%[56.1 µM] | x
Fc1ccc(Nc2nc(Oc3ccccc3F)nc(N3CCCC3)n2)cc1 | -7% | -28% | u | 9% | 30%
COc1ccc(NC(=O)COC(=O)c2ccc(S(=O)(=O)N3CCCCC3)cc2)c(OC)c1 | x | -9% | -4% | x | x
CC(=O)Nc1cncc(-c2cccc(C(=O)NCCN(C)C)c2)n1 | x | 0% | -13% | x | x
CCOC(=O)CSc1cn2c(n1)CCC2 | -1% | -16% | 2% | 0% | 4%
FC(F)(F)c1ccccc1-n1c(-c2ccco2)n[nH]c1=S | u | -2% | -20% | x | 14µM*
O=C(Nc1ccccc1Cl)c1cnccn1 | u | 6% | 5% | 0% | -14%
CC(=O)c1c(C)[nH]c(C(=O)COC(=O)CCNS(=O)(=O)c2ccc(C)c(C)c2)c1C | x | u | -8% | 0% | x
Cc1cc(/C=C2\SC(=O)N(C)C2=O)c(C)n1-c1ccc(S(N)(=O)=O)cc1 | 1% | 18µM* | 9.2µM* | x | u
CC(=O)OCCN(C)c1cc(SC(C)C)c2nonc2c1[N+](=O)[O-] | 29% | 13µM* | 16µM* | 0% | u
CCC(=NCCN1CCNCC1)C1=C(O)CC(C)(C)CC1=O | -1% | -9% | -20% | 7% | -9%
O=C(Cn1c(=O)nc(-c2ccccc2)c2cc(Cl)ccc21)N1CCN(c2ccccc2F)CC1 | x | u | -22% | 6% | x
O=S(=O)(NCC1CCCO1)c1ccc(S(=O)(=O)N(Cc2ccc(F)cc2)Cc2ccccn2)cc1 (centres undefined) | 4% | -26% | u | 0% | 26%
CCN1C(=O)c2ccccc2Sc2ccc(NC(=O)Nc3cc(C)cc(C)c3)cc21 | x | 12µM* | 6.5µM* | 6% | x
Cc1cc(C(=O)CCl)c(C)n1-c1cccc([N+](=O)[O-])c1 | u | 1.5µM* | 2.3µM* | 1% | 8.9µM*
CN(C)C(=O)c1nc(C#N)c(N(C)C)o1 | 5% | -19% | -5% | 5% | -25%
COc1ccc(Sc2nnc(Cc3ccccc3)c3ccccc23)cc1 | 6% | u | u | 3% | -39%
O=C(Nc1ccc(Br)cc1F)c1ccncc1 | 6% | -10% | -29% | -2% | -2%
COc1ccc(S(=O)(=O)N(C)C[C@H]2Oc3c(NC(=O)Cc4ccccc4)cccc3C(=O)N([C@H](C)CO)C[C@@H]2C)cc1 | x | u | -26% | 3% | x
CCOc1ccc(C(=O)c2cn(CC(=O)Nc3ccc4c(c3)OCCO4)c3ccc(OC)cc3c2=O)cc1 | x | u | u | -4% | x
O=C(C1CCC1)N1CCCc2cc(S(=O)(=O)Nc3ccc(F)cc3)ccc21 | x | u | 23µM* | 1% | x
COc1cc(C=C2Cc3ccccc3C2=O)cc(OC)c1OC | x | 16µM* | 8.2µM* | x | x
Cc1ccsc1/C=N/NC(=S)NCCc1ccccc1 | 6.3µM* | 22% | 0% | 10% | 1µM*
COc1ccc(NC(=O)CCc2nc3cccnc3n2Cc2cccs2)c(OC)c1 | x | u | u | 6% | x
Cc1c(C(=O)NCc2ccc(F)cc2)sc2nc(-c3ccccc3)cn12 | x | 18µM* | u | 4% | x
CC(=O)Nc1ccc(OC(F)(F)C(F)F)c(NC(C)=O)c1 | -12% | -7% | -9% | 3% | 2%
O=S(=O)(Nc1nc2n(n1)C(c1ccc(F)cc1)C=C(c1ccc(Cl)cc1)N2)c1ccccc1 (centres undefined) | x | -25% | -18% | 3% | x
Cc1csc(C(=O)NN)c1N(C)C | u | 0% | -5% | 4% | 0.56µM*
CCc1cccc(NC(=O)Cn2c(=O)ccc3cc(S(=O)(=O)N4CCC(C)CC4)ccc32)c1 | x | 18µM* | 16µM* | 4% | x
